{"source": "paper PMC4336329", "about": "(PLoS ONE, 2015)", "note": "About 14,000 (4.5%) of roughly 310,000 compounds showed an effect of 50% or more. The effect is printed as a negative number. The full list was thinned out, with strong results kept by preference.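 Further: peak tail current of the secondary pulse compared with the same well before compound.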", "data": [{"molecular_target": "human ether-à-go-go-related gene (hERG) potassium channel (human, UniProt Q12809)", "sequence (Q12809 whole entry, looked up)": "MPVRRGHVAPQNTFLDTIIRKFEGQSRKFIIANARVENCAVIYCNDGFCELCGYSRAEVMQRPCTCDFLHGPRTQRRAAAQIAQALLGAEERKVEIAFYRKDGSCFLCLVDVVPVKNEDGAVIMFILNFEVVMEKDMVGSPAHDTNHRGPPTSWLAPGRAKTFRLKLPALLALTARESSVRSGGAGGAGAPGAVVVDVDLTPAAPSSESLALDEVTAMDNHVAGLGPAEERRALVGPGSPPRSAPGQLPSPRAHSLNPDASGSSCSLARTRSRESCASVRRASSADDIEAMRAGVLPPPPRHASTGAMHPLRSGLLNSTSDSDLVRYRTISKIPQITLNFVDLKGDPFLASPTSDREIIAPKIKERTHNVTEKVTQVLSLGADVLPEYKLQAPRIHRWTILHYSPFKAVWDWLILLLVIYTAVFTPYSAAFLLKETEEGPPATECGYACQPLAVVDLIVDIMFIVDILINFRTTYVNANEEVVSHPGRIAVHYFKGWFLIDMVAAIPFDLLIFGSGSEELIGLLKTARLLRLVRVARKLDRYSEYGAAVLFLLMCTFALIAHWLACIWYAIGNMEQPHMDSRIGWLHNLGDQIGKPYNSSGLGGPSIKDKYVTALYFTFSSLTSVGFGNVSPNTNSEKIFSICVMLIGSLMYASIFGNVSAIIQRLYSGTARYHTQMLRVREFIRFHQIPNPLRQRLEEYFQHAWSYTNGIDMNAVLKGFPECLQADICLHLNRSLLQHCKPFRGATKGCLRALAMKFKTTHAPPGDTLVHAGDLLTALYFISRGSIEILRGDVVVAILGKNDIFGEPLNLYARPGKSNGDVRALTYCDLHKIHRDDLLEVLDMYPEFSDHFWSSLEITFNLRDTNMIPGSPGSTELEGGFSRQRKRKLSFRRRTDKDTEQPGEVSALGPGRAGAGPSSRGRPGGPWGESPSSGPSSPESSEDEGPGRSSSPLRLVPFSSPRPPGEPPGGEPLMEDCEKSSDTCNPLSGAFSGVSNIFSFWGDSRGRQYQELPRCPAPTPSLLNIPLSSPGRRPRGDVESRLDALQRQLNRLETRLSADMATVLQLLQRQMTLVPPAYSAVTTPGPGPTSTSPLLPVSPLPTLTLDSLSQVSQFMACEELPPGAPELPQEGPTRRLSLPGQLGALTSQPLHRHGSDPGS", "assay": "primary screen, population patch clamp on CHO cells stably expressing hERG; higher = less effect of the substance", "units": {"hERG current change (%, negative = inhibition) at 10uM": "%"}, "values": [{"molecule": "O=C1NC(=O)N(c2ccccc2)C(=O)/C1=C/c1coc2ccc(O)cc2c1=O", "hERG current change (%, negative = inhibition) at 10uM": -6.18}, {"molecule": "Cc1c(C#N)c(N)nc(Cl)c1C#N", "hERG current change (%, negative = inhibition) at 10uM": 25.9}, {"molecule": "COc1ccc(S(=O)(=O)NCCSCc2cccc(C)c2)cc1Br", "hERG current change (%, negative = inhibition) at 10uM": -0.641}, {"molecule": "Cc1cnc(NC(=O)c2c(-c3ccccc3)noc2C)s1", "hERG current change (%, negative = inhibition) at 10uM": -2.27}, {"molecule": "C/C(=N\\NC(=O)c1nc2ccccn2c1C)c1cc2ccccc2o1", "hERG current change (%, negative = inhibition) at 10uM": -63}, {"molecule": "COc1c(F)c(F)c(C(=O)Nc2ccc(N3CCN(Cc4ccccc4)CC3)cc2)c(F)c1F", "hERG current change (%, negative = inhibition) at 10uM": -14.6}, {"molecule": "CCN(CC)S(=O)(=O)c1cccc(NC(=O)COc2ccc(C#N)cc2OC)c1", "hERG current change (%, negative = inhibition) at 10uM": -72.4}, {"molecule": "O=C(CCCN1C(=O)CSc2ncccc21)N1CCN(c2cccc(C(F)(F)F)c2)CC1", "hERG current change (%, negative = inhibition) at 10uM": -56.5}, {"molecule": "COc1ccc(-c2nn(-c3ccccc3)cc2CO)cc1", "hERG current change (%, negative = inhibition) at 10uM": 4.56}, {"molecule": "O=C(Nc1cccc(S(=O)(=O)N2CCCC2)c1)c1ccc2ccccc2n1", "hERG current change (%, negative = inhibition) at 10uM": 20.9}, {"molecule": "Clc1nc(CN2CCOCC2)nc2sc3c(c12)CCC3", "hERG current change (%, negative = inhibition) at 10uM": 14.5}, {"molecule": "O=C(O)c1cccc(NC2=Nc3cccc4cccc2c34)c1", "hERG current change (%, negative = inhibition) at 10uM": 14.3}, {"molecule": "COC(=O)C1=CO[C@@H](C)[C@H]2CN3CC[C@]4(C(=O)Nc5ccccc54)[C@@H]3C[C@H]12", "hERG current change (%, negative = inhibition) at 10uM": 15.5}, {"molecule": "O=C(NC(Cc1c[nH]c2ccccc12)C(=O)N/N=C/c1ccc(Br)cc1)c1cccs1", "note": "(stereo not shown)", "hERG current change (%, negative = inhibition) at 10uM": 8.02}, {"molecule": "CCC(=O)N1CCN(c2ccc(Cl)cc2NC(=O)Cc2ccccc2)CC1", "hERG current change (%, negative = inhibition) at 10uM": -46.3}, {"molecule": "O=C(COC(=O)c1cc(S(=O)(=O)N2CCCC2)ccc1O)Nc1ccc(S(=O)(=O)N2CCOCC2)cc1", "hERG current change (%, negative = inhibition) at 10uM": 23.6}, {"molecule": "O=C(CSc1nnc(-c2ccc(O)cc2)n1Cc1ccccc1)NNC(=O)c1ccc(Br)cc1", "hERG current change (%, negative = inhibition) at 10uM": -4.24}, {"molecule": "CCn1cc(C(=O)N2CCN(c3ccc(C(C)=O)cc3)CC2)c2cc(OC)c(OC)cc2c1=O", "hERG current change (%, negative = inhibition) at 10uM": -44.3}, {"molecule": "COc1ccc(NC(=O)CN(C)C(=O)CN2C(=O)NC3(CCCCC3)C2=O)cc1", "hERG current change (%, negative = inhibition) at 10uM": 3.29}, {"molecule": "CC(C)CC(=O)N/N=C/c1c(N)n(C)c(=O)n(C)c1=O", "hERG current change (%, negative = inhibition) at 10uM": 21.7}, {"molecule": "CC(NC(=O)CN1CCc2ccccc21)c1ccccc1", "note": "(stereo not shown)", "hERG current change (%, negative = inhibition) at 10uM": 8.5}, {"molecule": "Cn1cnnc1SCC(=O)Nc1nc(-c2ccccc2)cs1", "hERG current change (%, negative = inhibition) at 10uM": -4.33}, {"molecule": "Cc1cccc(C(=O)NNC(=O)c2csc(N3CCOCC3)n2)c1C", "hERG current change (%, negative = inhibition) at 10uM": -9.89}, {"molecule": "CCOC(=O)c1c(C)n(C)c2cc(Br)c(OC)cc12", "hERG current change (%, negative = inhibition) at 10uM": 15.6}, {"molecule": "COC(=O)c1ccc(C(=O)OC)c(NC(=S)N2CCN(c3ccccc3F)CC2)c1", "hERG current change (%, negative = inhibition) at 10uM": -52.9}, {"molecule": "CC(C)Cc1nc2oc3c(=O)[nH]cnc3c2c2c1CCCC2", "hERG current change (%, negative = inhibition) at 10uM": -6.24}, {"molecule": "CN(C)/C=C/C(=O)c1ccc2noc(-c3ccc(F)cc3)c2c1", "hERG current change (%, negative = inhibition) at 10uM": -9.41}, {"molecule": "CCCCNC(=O)N(O)C1N(CCCC)C(=O)N(CC(=O)OC)C1(C)C", "note": "(stereo not shown)", "hERG current change (%, negative = inhibition) at 10uM": 20}, {"molecule": "CC(=O)COc1ccc2c(-c3cccc([N+](=O)[O-])c3)cc(=O)oc2c1", "hERG current change (%, negative = inhibition) at 10uM": -25.9}, {"molecule": "COc1cc(C(=O)N2CCN(C(=O)COc3ccc4ccccc4c3)CC2)cc(OC)c1OC", "hERG current change (%, negative = inhibition) at 10uM": -73}, {"molecule": "Cc1ccccc1OCC(O)CN1CCC(C)CC1.Cl", "note": "(stereo not shown)", "hERG current change (%, negative = inhibition) at 10uM": -34.1}, {"molecule": "CCOC(=O)C1CCN(c2nc3ccccc3nc2C(C#N)C(=O)OCCOC)CC1", "note": "(stereo not shown)", "hERG current change (%, negative = inhibition) at 10uM": -27.4}, {"molecule": "CCOC(=O)c1c(CN2CCOCC2)oc2ccc(OC)cc12", "hERG current change (%, negative = inhibition) at 10uM": -7.29}, {"molecule": "CC(=O)N1CCCC(C(=O)c2ccc3c4c(cccc24)CC3)C1", "note": "(stereo not shown)", "hERG current change (%, negative = inhibition) at 10uM": -8.18}, {"molecule": "COc1cc(O)c(C(CCN2CCCCC2)c2cc(OC)c(OC)c(OC)c2)c(OC)c1", "note": "(stereo not shown)", "hERG current change (%, negative = inhibition) at 10uM": 4.24}, {"molecule": "O=C(CN1CCCC1)Nc1cc(C(F)(F)F)cc(C(F)(F)F)c1", "hERG current change (%, negative = inhibition) at 10uM": -17.9}, {"molecule": "CCN(Cc1ccc(OC)c(F)c1)C(=O)c1oc2ccccc2c1COC", "hERG current change (%, negative = inhibition) at 10uM": -54.6}, {"molecule": "Cc1ccc(C)c(Cn2c(CN(C)Cc3ccccc3)nc3c2c(=O)n(C)c(=O)n3C)c1", "hERG current change (%, negative = inhibition) at 10uM": -51.3}, {"molecule": "CN(C)S(=O)(=O)c1cccc(NC(=O)c2cc([N+](=O)[O-])ccc2N2CCCCC2)c1", "hERG current change (%, negative = inhibition) at 10uM": -53}, {"molecule": "CN1CCN(c2nc3c(c(=O)[nH]c(=O)n3C)n2Cc2cccc(Br)c2)CC1", "hERG current change (%, negative = inhibition) at 10uM": -53.5}, {"molecule": "CC(=O)Nc1ccc(NC(=O)CC2SC(=O)N(CC(=O)c3ccccc3)C2=O)cc1", "note": "(stereo not shown)", "hERG current change (%, negative = inhibition) at 10uM": 7.25}, {"molecule": "O=C1NC(=O)/C(=C\\c2ccc(Br)o2)S1", "hERG current change (%, negative = inhibition) at 10uM": 21}, {"molecule": "Cn1c(SCC(=O)NC(=O)c2cccc([N+](=O)[O-])c2)nnc1-c1ccc(F)cc1", "hERG current change (%, negative = inhibition) at 10uM": -23.3}, {"molecule": "CC1CC1C(=O)OCc1cc(=O)n2cc(Br)ccc2n1", "note": "(stereo not shown)", "hERG current change (%, negative = inhibition) at 10uM": -16.2}, {"molecule": "Cc1cc(-c2ccc(C)c(S(=O)(=O)NCC3CCN(Cc4cccc(F)c4)CC3)c2)on1", "hERG current change (%, negative = inhibition) at 10uM": -39.1}, {"molecule": "O=C(CCC1=NS(=O)(=O)c2ccccc2N1)NC1CCCCCCC1", "hERG current change (%, negative = inhibition) at 10uM": 2.57}, {"molecule": "O=C(NC1CCN(Cc2ccccc2)CC1)C1COc2ccccc2O1", "note": "(stereo not shown)", "hERG current change (%, negative = inhibition) at 10uM": -57.5}, {"molecule": "COC(=O)CSc1ncnc2c1sc1nc(-c3ccco3)c3c(c12)CC(C)(C)OC3", "hERG current change (%, negative = inhibition) at 10uM": 3.01}, {"molecule": "COc1ccc(-c2cnnn2-c2ccc(NC(=O)/C=C/c3ccc(OC)c(OC)c3)cc2)cc1", "hERG current change (%, negative = inhibition) at 10uM": -5.92}, {"molecule": "Cc1ccc(NC(=S)N(CCCN2CCN(C)CC2)Cc2cccs2)cc1C", "hERG current change (%, negative = inhibition) at 10uM": -57}, {"molecule": "C=C[C@@H]1c2cc(C)ccc2N(S(=O)(=O)c2ccc(C)cc2)[C@H](c2ccccc2C(F)(F)F)C1(C#N)C#N", "hERG current change (%, negative = inhibition) at 10uM": 7.01}, {"molecule": "CCOC(=O)C1(Cc2ccccc2C)CCCN(C(=O)CN2CCCCC2=O)C1", "note": "(stereo not shown)", "hERG current change (%, negative = inhibition) at 10uM": 14.8}, {"molecule": "Cc1c(C(=O)NCCN2CCCC(O)C2)oc2c(F)cccc12", "note": "(stereo not shown)", "hERG current change (%, negative = inhibition) at 10uM": -1.78}, {"molecule": "N#Cc1nc(COc2cccc(Cl)c2)oc1N1CCCC1", "hERG current change (%, negative = inhibition) at 10uM": -47.5}, {"molecule": "Fc1cccc(Cc2noc(CN3CCCN(C4Cc5ccccc5C4)CC3)n2)c1", "hERG current change (%, negative = inhibition) at 10uM": -86.5}]}]}
